{"source": "the supplement of paper PMC7156485", "note": "± gives the standard deviation of the averaged measurements.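 Throughout, for H1.0 immunofluorescence intensity relative to DMSO: TDF is a line of transformed human dermal fibroblasts of mesenchymal origin.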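 Throughout, for cell number relative to DMSO: TDF denotes transformed human dermal fibroblasts of mesenchymal origin.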"}
{"test_system": "TDF", "assay": "cell number relative to DMSO (% of DMSO); higher = more cells (less growth inhibition / toxicity)", "conditions": "concentration: 10 µM; 24 h", "summary_of_the_method": "(§1)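 H1.0 nuclear intensity or cell number is stated as percent of the plate control, based on the median of replicates, and HCC1569 values were smoothed for positional effects. These came from HCC1569 and TDF cells treated with compounds at 10 µM for 24 h at 37 °C in triplicate, then fixed in 3.7% formaldehyde and stained with a rabbit anti-H1.0 antibody, an AlexaFluor 647 secondary and DAPI.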"}
{"smiles": "CCN1CCCC1CNC(=O)c1c(OC)ccc(Br)c1OC", "note": "(configuration not stated) [Remoxipride]", "cell number": 101}
{"smiles": "Cc1cccc(Nc2ccccc2C(=O)O)c1C", "note": "[Mefenamic acid]", "cell number": 107}
{"smiles": "NC(CCC(=O)NC(CS)C(=O)NCC(=O)O)C(=O)O", "note": "(configuration not stated) [Glutathione]", "cell number": 96.1}
{"smiles": "Cc1cc(Nc2nc(-c3ccccc3)nc3ccccc23)n[nH]1", "note": "[GSK-3 Inhibitor XIII]", "cell number": 46.1}
{"smiles": "O=C(CCc1ccc(O)cc1)c1c(O)cc(O)cc1OC1OC(CO)C(O)C(O)C1O", "note": "(configuration not stated) [Phlorizine]", "cell number": 99.3}
{"smiles": "CCN(CC)CC#CCOC(=O)C(O)(c1ccccc1)C1CCCCC1.Cl", "note": "(configuration not stated) [Oxybutynin Chloride]", "cell number": 101}
{"smiles": "COc1cc(C(=O)c2ccc3ncccc3c2)cc(OC)c1OC", "note": "[quinolin-6-yl(3,4,5-trimethoxyphenyl)methanone]", "cell number": 8.78}
{"smiles": "Cc1cn(C2CC(N=[N+]=[N-])C(CO)O2)c(=O)[nH]c1=O", "note": "(configuration not stated) [3'-Azido-3'-deoxythymidine]", "cell number": "101 ± 7.6"}
{"smiles": "CNC(=O)c1cc(Oc2ccc(NC(=O)Nc3ccc(Cl)c(C(F)(F)F)c3)cc2)ccn1", "note": "[Sorafenib]", "cell number": 21.5}
{"smiles": "CON=C(C(=O)NC1C(=O)N2C(C(=O)O)=C(COC(C)=O)CSC12)c1csc(N)n1", "note": "(configuration not stated) [Cefotaxime Acid]", "cell number": 99.1}
{"smiles": "Nc1ccccc1NC(=O)CCCCCCC(=O)Nc1ccccc1", "note": "[N~1~-(2-aminophenyl)-N~8~-phenyloctanediamide]", "cell number": 89.4}
{"smiles": "COc1cc2oc(=O)ccc2cc1O", "note": "[Isoscopoletine]", "cell number": 92.4}
{"smiles": "CC(C)=CCCC(C)=CCCC(C)=CCSCC(=O)O", "note": "[Farnesylthoiacetic acid]", "cell number": 101}
{"smiles": "COc1ccccc1O", "note": "[Guaiacol]", "cell number": 107}
{"test_system": "TDF", "assay": "H1.0 immunofluorescence intensity relative to DMSO (% of DMSO); higher = stronger H1.0 induction, active = 120 or more", "conditions": "concentration: 10 µM; 24 h", "summary_of_the_method": "as §1"}
{"smiles": "CN(C)CCC=C1c2ccccc2C=Cc2ccccc21.Cl", "note": "[Cyclobenzaprine hydrochloride]", "H1.0 immunofluorescence intensity": "109 (inactive)"}
{"smiles": "C=CC(C)(C=Cc1ccc(O)cc1)CCC=C(C)C", "note": "(configuration not stated) [Bakuchiol]", "H1.0 immunofluorescence intensity": "97.7 (inactive)"}
{"smiles": "CCCC(=O)NCCc1c2n(c3ccc(OC)cc13)CCCc1ccccc1-2", "H1.0 immunofluorescence intensity": "84.7 (inactive)"}
{"smiles": "O=C(Nc1cccc(C(=O)Nc2ccc(S(=O)(=O)[O-])c3cc(S(=O)(=O)[O-])cc(S(=O)(=O)[O-])c23)c1)Nc1cccc(C(=O)Nc2ccc(S(=O)(=O)[O-])c3cc(S(=O)(=O)[O-])cc(S(=O)(=O)[O-])c23)c1.[Na+].[Na+].[Na+].[Na+].[Na+].[Na+]", "H1.0 immunofluorescence intensity": "93.4 (inactive)"}
{"smiles": "CC(C)(C)c1cnc(CSc2cnc(NC(=O)C3CCNCC3)s2)o1", "H1.0 immunofluorescence intensity": "95 (inactive)"}
{"smiles": "CNCC(O)C(O)C(O)C(O)CO", "note": "(configuration not stated) [Meglumine]", "H1.0 immunofluorescence intensity": "99.3 (inactive)"}
{"smiles": "CCCCCCCCCCCC(CC1OC(=O)C1CCCCCC)OC(=O)C(CC(C)C)NC=O", "note": "(configuration not stated) [Tetrahydrolipistatin]", "H1.0 immunofluorescence intensity": "99.2 (inactive)"}
{"smiles": "O=c1cc(-c2ccccc2)oc2cc(O)cc(O)c12", "note": "[Chrysine]", "H1.0 immunofluorescence intensity": "93.8 (inactive)"}
{"smiles": "CCCCCC(O)C=CC1=C(CCCCCCC(=O)O)C(=O)CC1", "note": "(configuration not stated) [Prostaglandin B1]", "H1.0 immunofluorescence intensity": "97.7 (inactive)"}
{"smiles": "Br.CN(C)CCCC1(c2ccc(F)cc2)OCc2cc(C#N)ccc21", "note": "(configuration not stated) [Citalopram hydrobromide]", "H1.0 immunofluorescence intensity": "96 (inactive)"}
{"smiles": "CSc1nc(N)c2ncn(C3OC(COP(=O)([O-])OP(=O)([O-])OP(=O)([O-])[O-])C(O)C3O)c2n1.[Na+].[Na+].[Na+].[Na+]", "note": "(configuration not stated) [2-Methylthioadenosine triphosphate tetrasodium]", "H1.0 immunofluorescence intensity": "93 (inactive)"}
{"smiles": "CCCN(CCC)C(=O)C(CCC(=O)O)NC(=O)c1ccccc1", "note": "(configuration not stated) [Proglumide]", "H1.0 immunofluorescence intensity": "88.6 (inactive)"}
{"smiles": "O=c1cc(-c2ccccc2)[nH]c2nc(Cl)ccc12", "note": "[7-Chloro-4-hydroxy-2-phenyl-1,8-naphthyridine]", "H1.0 immunofluorescence intensity": "141 (active)"}
{"smiles": "O=C1Cc2c([nH]c3ccc(Br)cc23)-c2ccccc2N1", "note": "[Kenpaullone]", "H1.0 immunofluorescence intensity": "91.6 (inactive)"}
{"smiles": "S=c1ccss1", "note": "[1,2-Dithiole-3-thione]", "H1.0 immunofluorescence intensity": "89.6 (inactive)"}
{"smiles": "OC1(c2ccc(Cl)cc2)CCN(Cc2c[nH]c3ccccc23)CC1", "H1.0 immunofluorescence intensity": "106 (inactive)"}
{"smiles": "C=C(CC)C(=O)c1ccc(OCC(=O)O)c(Cl)c1Cl", "note": "[Ethacrynic Acid]", "H1.0 immunofluorescence intensity": "95.9 (inactive)"}
{"smiles": "COc1cccc(OC)c1OCCNCC1COc2ccccc2O1.Cl", "note": "(configuration not stated) [WB-4101 hydrochloride]", "H1.0 immunofluorescence intensity": "93.7 (inactive)"}
